Results filed as inconclusive are left out. A call without a number means that no potency is given here. The source made the active and inactive calls. The call rests on the fitted dose curve; in most records, active means well fitted inhibition curve with a large enough effect in the signal ratio in the repeat runs (not every such curve was filed as active); inconclusive means weak or mixed curves, or effect the other way; inactive means no such curve, though single readings can be large or run the other way; the % refers to the signal ratio.
Molecular target: Glucocorticoid receptor (Homo sapiens) (UniProt P04150)
Sequence (P04150 whole entry, looked up): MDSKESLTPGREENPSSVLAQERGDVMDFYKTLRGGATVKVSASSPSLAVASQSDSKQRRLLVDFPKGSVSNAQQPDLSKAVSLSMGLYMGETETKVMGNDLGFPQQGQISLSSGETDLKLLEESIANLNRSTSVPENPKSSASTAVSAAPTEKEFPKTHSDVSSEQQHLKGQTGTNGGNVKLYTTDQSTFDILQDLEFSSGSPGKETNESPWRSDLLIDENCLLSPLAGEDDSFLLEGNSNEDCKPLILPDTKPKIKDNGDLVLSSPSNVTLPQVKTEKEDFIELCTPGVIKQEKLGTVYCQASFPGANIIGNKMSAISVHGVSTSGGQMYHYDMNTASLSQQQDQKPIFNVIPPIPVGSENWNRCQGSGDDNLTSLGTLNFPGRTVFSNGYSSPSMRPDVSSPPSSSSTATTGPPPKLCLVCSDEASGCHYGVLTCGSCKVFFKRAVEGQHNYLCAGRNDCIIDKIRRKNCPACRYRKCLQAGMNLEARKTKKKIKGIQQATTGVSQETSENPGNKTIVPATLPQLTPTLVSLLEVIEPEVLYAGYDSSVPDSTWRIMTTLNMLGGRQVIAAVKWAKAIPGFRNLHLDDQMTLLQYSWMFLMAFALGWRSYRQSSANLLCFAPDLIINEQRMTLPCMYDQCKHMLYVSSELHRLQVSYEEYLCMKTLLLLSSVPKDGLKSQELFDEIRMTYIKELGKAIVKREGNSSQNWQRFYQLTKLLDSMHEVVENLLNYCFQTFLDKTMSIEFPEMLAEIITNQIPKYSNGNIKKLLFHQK
Test: qHTS assay to identify small molecule antagonists of the glucocorticoid receptor (GR) signaling pathway (AID 720692)
Conditions: GR-bla HeLa, beta-lactamase FRET ratio, dexamethasone-stimulated, 18 h; series mostly up to 58.5 µM
Excerpt: U.S. Tox21 Program National Center for Advancing Translational Sciences [NCATS] NIH Chemical Genomics Center [NCGC] U.S. Environmental Protection Agency [EPA] National Institutes of Environmental Health Sciences [NIEHS] National Toxicology Program [NTP] U.S. Food and Drug Administration [FDA] Tox21 Assay Overview: The Glucocorticoid receptor (GR) is one of the members of the nuclear receptor family of ligand-dependent transcription factors. GR plays a critical role in carbohydrate, protein and lipid metabolisms and programmed cell death. CellSensor GR-bla HeLa cell line (Invitrogen) contains a beta-lactamase reporter gene under the control of the glucocorticoid response element stably integrated into HeLa cells, a cervical cancer cell line that expresses glucocorticoid receptor. The activation of the reporter gene under culture conditions can be detected by fluorescence intensity. This cell line has been used to screen the Tox21 10K compound library and to identify the compounds that inhibit the GR signaling.
Tox21 Assay Protocol Summary: The GR-bla HeLa cells were dispensed at 1500 cells/5 ul/well in 1536-well black wall/clear bottom plates using a Multidrop Combi (ThermoFisher Scientific, Waltham, MA) dispenser. After the assay plates were incubated at a 37 C/5% CO2 incubator for 4 hours, 23 nL of compounds dissolved in DMSO, positive controls or DMSO only was transferred to the assay plate by a pintool station (Kalypsys, San Diego, CA), followed by addition of 1 uL of dexamethasone (5 nM, final concentration in the well). The plates were incubated at 37 C for 18 hours. After 1 uL of LiveBLAzerTM B/G FRET substrate was added using a Flying Reagent Dispenser (Aurora Discovery, San Diego, CA), the plates were incubated at room temperature for 2 hours, and fluorescence intensity was measured by an Envision plate reader (PerkinElmer, Shelton, CT).

Question: C#CC(C)(C)NC(=O)c1cc(Cl)cc(Cl)c1 was tested. Which Potency did it give?
Answer: The Potency was “inactive”.

Question: Which Potency does the source give for CCOC(=O)c1ccccc1C(=O)OCC here?
Answer: The Potency was “inactive”.

Question: Which Potency does the source give for O=c1[nH]c(=O)[nH]c(=O)[nH]1 here?
Answer: Its Potency is “inactive”.

Question: Which Potency does the source give for COC(=O)c1ccccc1N here?
Answer: Its Potency is “inactive”.

Question: c1ccc2c(c1)Oc1ccccc1O2 was tested. Which Potency did it give?
Answer: Its Potency is “inactive”.

Question: Which Potency does the source give for CN(C)N=O here?
Answer: The Potency was “inactive”.

Question: For CON(C)C(=O)Nc1ccc(Cl)c(Cl)c1, which Potency is on record?
Answer: The Potency was “inactive”.

Question: Which Potency does the source give for O=c1[nH]c2ccccc2c(=O)o1 here?
Answer: Its Potency is “inactive”.

Question: Which Potency does the source give for C=CCO here?
Answer: The Potency was “inactive”.

Question: Which Potency does the source give for C=C(C)CCl here?
Answer: The Potency was “inactive”.

Question: With CC(C)(Cl)Cl as the molecule, how does the Potency read?
Answer: Its Potency is “inactive”.

Question: With CCOP(=S)(OCC)Oc1cnc2ccccc2n1 as the molecule, how does the Potency read?
Answer: The Potency was “inactive”.

Question: With Nc1c(Cl)c(Cl)nc(C(=O)O)c1Cl as the molecule, how does the Potency read?
Answer: The Potency was “inactive”.

Question: How did the Potency turn out when Cc1cc(Cl)ccc1O was run?
Answer: Its Potency is “inactive”.

Question: How did the Potency turn out when CC(C)(C)OOC(C)(C)C was run?
Answer: The Potency was “inactive”.

Question: CCCCN(CC)C(=O)SCCC was tested. Which Potency did it give?
Answer: The Potency was “inactive”.

Question: Which Potency does the source give for CCCCN(CCCC)SN(C)C(=O)Oc1cccc2c1OC(C)(C)C2 here?
Answer: The Potency was “inactive”.

Question: For [N-]=[N+]=[N-], which Potency is on record?
Answer: Its Potency is “inactive”.

Question: NCCc1ccc(O)cc1 was tested. Which Potency did it give?
Answer: The Potency was “inactive”.

Question: Which Potency does the source give for Cc1ccccc1O here?
Answer: Its Potency is “inactive”.

Question: How did the Potency turn out when O=[N+]([O-])c1ccc(Oc2ccc(Cl)cc2Cl)cc1 was run?
Answer: Its Potency is “inactive”.

Question: Which Potency does the source give for O=S(=O)(c1ccc(O)cc1)c1ccc(O)cc1 here?
Answer: The Potency was “inactive”.

Question: With Clc1ccccc1Cl as the molecule, how does the Potency read?
Answer: The Potency was “inactive”.

Question: How did the Potency turn out when c1ccc(-c2ccccc2)cc1 was run?
Answer: Its Potency is “inactive”.

Question: With CC(=O)C=C(C)C as the molecule, how does the Potency read?
Answer: The Potency was “inactive”.

Question: For CCCC1COC(Cn2cncn2)(c2ccc(Cl)cc2Cl)O1 (stereo not given), which Potency is on record?
Answer: The Potency was “inactive”.

Question: How did the Potency turn out when O=[N+]([O-])c1ccccc1 was run?
Answer: Its Potency is “inactive”.

Question: BrCCBr was tested. Which Potency did it give?
Answer: Its Potency is “inactive”.

Question: CC(C)(C)OOC(=O)c1ccccc1 was tested. Which Potency did it give?
Answer: Its Potency is “inactive”.

Question: Which Potency does the source give for COP(N)(=O)SC (stereo not given) here?
Answer: The Potency was “inactive”.

Question: With c1ccc2c(c1)oc1ccccc12 as the molecule, how does the Potency read?
Answer: Its Potency is “inactive”.

Question: For Oc1ccccc1Cl, which Potency is on record?
Answer: The Potency was “inactive”.

Question: Nc1ccc(Cc2ccc(N)cc2)cc1 was tested. Which Potency did it give?
Answer: The Potency was “inactive”.

Question: For CNC(=O)Oc1ccccc1OC(C)C, which Potency is on record?
Answer: Its Potency is “inactive”.

Question: Which Potency does the source give for COCCl here?
Answer: Its Potency is “inactive”.

Question: COC(=O)NS(=O)(=O)c1ccc(N)cc1 was tested. Which Potency did it give?
Answer: Its Potency is “inactive”.

Question: With CC(C#N)CCC#N (stereo not given) as the molecule, how does the Potency read?
Answer: Its Potency is “inactive”.

Question: For CCOP(=S)(OCC)SCCSCC, which Potency is on record?
Answer: Its Potency is “inactive”.

Question: CN(C)CCO was tested. Which Potency did it give?
Answer: The Potency was “inactive”.

Question: For O=[N+]([O-])c1ccc([As](=O)(O)O)cc1, which Potency is on record?
Answer: The Potency was “inactive”.

— PubChem BioAssay (Tox21)
